Assay outcomes from PubChem BioAssay.
The entries come from a sample that favours hits as a whole.
PKM2 inhibitor: inhibitors of human pyruvate kinase M2 | actives 0.058% (n = 260,000) | P14618 | purified PKM2, ATP generation, Kinase-Glo luminescence | Potency, µM (highest dose often 57.5 µM), inactives show at the top dose activity change, negative = inhibition, actives largely listed as inhibitors; also: potency is read from the fitted curve at half-maximal effect; nearly all actives have a fitted effect of over 60% in size
Target sequence (P14618 whole entry, looked up): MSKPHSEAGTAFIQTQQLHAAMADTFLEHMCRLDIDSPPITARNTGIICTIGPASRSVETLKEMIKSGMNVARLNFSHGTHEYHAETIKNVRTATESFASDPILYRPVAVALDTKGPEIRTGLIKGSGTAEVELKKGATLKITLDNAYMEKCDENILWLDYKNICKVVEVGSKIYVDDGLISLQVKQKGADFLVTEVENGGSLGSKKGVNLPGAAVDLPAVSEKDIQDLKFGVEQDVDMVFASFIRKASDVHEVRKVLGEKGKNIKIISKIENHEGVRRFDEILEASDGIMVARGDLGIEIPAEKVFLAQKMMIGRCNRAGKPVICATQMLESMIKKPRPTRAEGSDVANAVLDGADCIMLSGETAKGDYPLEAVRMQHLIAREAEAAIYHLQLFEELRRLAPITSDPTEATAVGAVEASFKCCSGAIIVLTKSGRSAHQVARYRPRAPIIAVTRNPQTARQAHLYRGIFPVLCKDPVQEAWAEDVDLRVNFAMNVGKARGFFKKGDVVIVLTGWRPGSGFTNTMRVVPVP
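Enzyme run at intermediate activity with final 0.1 mM ADP, 0.5 mM PEP (50 mM imidazole pH7.2, 50 mM KCl, 7 mM MgCl2), incubated 1 h at r.t. ATP formed read by Kinase-Glo luminescence, normalized to no-enzyme (full inhibition) and uninhibited wells.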
PKM2 inh dose: dose-dependently blocks human pyruvate kinase M2 activity; actives 50% (n = 55); shares compounds with PKM2 inhibitor; purified hPK-M2, Kinase-Glo ATP luminescence, 1 h; AID 2263; Potency, µM (doses to about 57.5 µM), inactives show at the highest dose activity change, negative = inhibition, usual class: inhibitors
FLuc counter: counter-screen for pyruvate kinase M2 inhibitors: firefly luciferase inhibition | shares compounds with PKM2 inhibitor | Kinase-Glo firefly luciferase, luminescence, 8 min | Potency, µM (top dose mostly 57.5 µM), for inactives: at the highest dose activity, negative = inhibition, usual class: inhibitors | actives 30% (n = 55) | AID 2265
PKM2 LDH couple: blocks human pyruvate kinase M2 in LDH-coupled assay | shares compounds with PKM2 inhibitor | purified hPK-M2, LDH-coupled NADH fluorescence kinetic | Potency, µM (highest dose often 57.5 µM), without a hit: at the top dose activity change, negative = inhibition, hits mostly inhibitors | 55 tested, under 10 active | AID 2267
* hit, by the source's call; ? = inconclusive; nt = not tested or not shown. Calls follow the shape of the dose curve; as a rule, active = well fitted curve in the direction sought with a large enough effect; inconclusive = small, poorly fitted or top-dose-only effect, or another doubt; inactive = no such curve, though single readings can be large; an effect the other way counts as inactive or inconclusive.

SMILES	PKM2 inhibitor	others
N#CCn1cnc2sc(-c3ccccc3)cc2c1=O	31.3%
Cc1ccc(-c2csc(Nc3ccc(S(N)(=O)=O)cc3)n2)o1	88.6%
COc1ccc(C2CC(c3ccc4ccccc4c3OC(C)=O)=NN2C(C)=O)cc1 (configuration not stated)	57.0%
Cn1c(=O)n(C/C=C/c2ccccc2)c(=O)c2c1nc1n2CCCN1c1ccc(F)cc1	-3.3%
Cc1ccc(-c2cc3c(nn2)-c2ccccc2C3=O)cc1	12.6µM*
CC1CCCN(CCOc2ccc3ccccc3c2Br)C1 (configuration not stated)	-13.1%
Cc1ccc(NS(=O)(=O)c2cc3c4c(cccc4c2)C(=O)NC3=O)cc1C	97.2%
O=C(NCCc1nc2ccc(Cl)cc2[nH]1)C1CCC(=O)N(Cc2cccc(F)c2)C1 (configuration not stated)	44.2%
CCOc1ccc(C(=O)CN2CCN(S(=O)(=O)c3ccc(OC)cc3)CC2)cc1	30.5%
Cc1cc(SCc2ccccc2)nc(=O)[nH]1	38.8%
Cc1nc2cc(-c3ccccc3)sc2c(=O)n1N	3.55µM*	PKM2 inh dose=3.66µM*;FLuc counter=2.59µM*;PKM2 LDH couple=-4.8%
Cc1ccc(-n2[nH]c(C)c(/C=N/c3ccccn3)c2=O)cc1	11.2µM*	PKM2 inh dose=?;FLuc counter=?;PKM2 LDH couple=-10.8%
COc1ccc(NC(=O)c2cc(-c3ccc(C)o3)nc3ccccc23)cc1OC	38.5%
C=CCc1cccc2cc(C(=O)Nc3ccc(S(=O)(=O)Nc4nnc(CC)s4)cc3)c(=O)oc12	39.0%
Cc1ccc(-c2ccc(SCC(=O)Nc3cc(C)on3)nn2)cc1	-1.6%
COc1ccc(C(=O)N=c2nc3ccccn3s2)cc1	7.94µM*	PKM2 inh dose=13µM*;FLuc counter=5.17µM*;PKM2 LDH couple=-5.0%
Cc1ccc(C(=O)N/C(=C\c2cn(S(=O)(=O)N(C)C)c3ccccc23)C(=O)NCCN2CCOCC2)cc1	56.3%
Cc1ccc2nc(-c3ccncc3)c(Nc3ccccc3)n2c1	nt	PKM2 inh dose=15.9%;FLuc counter=-2.2%;PKM2 LDH couple=-0.7%
CCOc1ccc(NC(=O)Nc2ccccc2C(N)=O)cc1	3.98µM*	PKM2 inh dose=9.19µM*;FLuc counter=6.51µM*;PKM2 LDH couple=-1.5%
C=CCNC(=O)/C(C#N)=C/c1ccc(OS(=O)(=O)c2ccc(C)cc2)c(OC)c1	36.9%
CCOC(=O)N1CCN(S(=O)(=O)c2ccc(OCC)cc2)CC1	35.1%
COc1ccc(-n2c(SCC(=O)O)nnc2-c2ccc(NC(=O)c3ccccc3)cc2)cc1	39.9%
COc1ccc(S(=O)(=O)Nc2ccc(S(=O)(=O)Nc3nccs3)cc2)cc1	96.3%
CCOC(=S)SCC(=O)Nc1ncc(C)s1	79.1%
CC(=O)c1ccc(S(=O)(=O)N2CCN(C(=O)CSc3ccc(C)c(C)c3)CC2)cc1	56.3%
SMILES	PKM2 inhibitor	others
COc1ccc(C(=O)NCc2oc(-c3ccccc3)cc2C(=O)O)cc1	39.3%
O=C(CSc1ccc(-c2ccco2)nn1)c1ccccc1	34.7%
O=C(N/N=C/c1ccc(F)cc1)c1cc(-c2ccco2)nc2ccccc12	73.8%
COc1ccccc1N1CCN(C(=O)CSc2nc(C)c(Cc3ccccc3)c(=O)[nH]2)CC1	140.3%
O=C(OCc1ccc(Cl)cc1Cl)c1cccnc1Cl	43.6%
COc1ccc(C(=O)Nc2cccc(OC)c2)cc1	?	PKM2 inh dose=?;FLuc counter=?;PKM2 LDH couple=-9.6%
COC(=O)C1C(=O)c2c([nH]c(C(=O)OCC3CCCO3)c2C)CC1C (configuration not stated)	2.0%
O=C1CNC(=S)N1CCc1ccc(O)c(O)c1	45.4%
O=C(C1CCC1)N1CCc2cc(S(=O)(=O)Nc3ccc4c(c3)OCO4)ccc21	91.9%
Cc1occc1C(=O)N/N=C/c1ccc2c(c1)OCO2	5.62µM*	PKM2 inh dose=13µM*;FLuc counter=2.59µM*;PKM2 LDH couple=-0.4%
CC(=O)c1cc2c(cc1NC(=O)CSc1nc3ccccc3[nH]1)OCO2	32.0%
COc1cccc(NC(=O)CSc2nnc(C)s2)c1	41.6%
COc1ccc(S(=O)(=O)N(C(C)=O)c2ccc(OC(C)=O)c3ccccc23)cc1[N+](=O)[O-]	38.2%
C/C(=N/NC(=O)c1cccs1)c1c(C)[nH]n(-c2nc3ccccc3s2)c1=O	14.1µM*
Cc1ccc(CC2CC(=O)N(Cc3ccco3)C2=O)cc1 (configuration not stated)	30.3%
CCOC(=O)c1c(-c2ccc(C)o2)csc1NC(=S)NC(=O)N(C)C	44.8%
O=C1CCN(Cc2nc(-c3ccc(Cl)cc3)no2)CCN1	31.8%
O=C(Nc1nc2ccccc2[nH]1)c1ccccc1F	8.91µM*	PKM2 inh dose=5.17µM*;FLuc counter=4.11µM*;PKM2 LDH couple=-7.5%
Cn1c(=O)c(C(=O)COC(=O)c2cc(-c3ccco3)nc3ccccc23)c(N)n(CC2CC2)c1=O	48.4%
Cc1cccc(NC(=O)c2cc([N+](=O)[O-])ccc2NCC2CCCO2)n1 (configuration not stated)	46.9%
CCN(Cc1ccncc1)Cc1c(O)ccc2cc(Br)ccc12	36.4%
Nc1nc(-c2ccccc2)cn1N	77.8%
COc1ccc(S(=O)(=O)N2CCC(Nc3ccccc3Cl)CC2)cc1	36.9%
Cc1ccc(Nc2c(-c3ccsc3)nc3c(C)cccn23)cc1	nt	PKM2 inh dose=7.7%;FLuc counter=-0.8%;PKM2 LDH couple=?
Cc1nnc2sc(SCC(=O)Nc3nccs3)nn2c1=O	62.0%
SMILES	PKM2 inhibitor	others
Cn1c(Cn2cnc3ccccc32)nc2ccccc21	58.8%
COc1c(O)c(O)cc2c1oc1c3cc(C)ccc3oc(=O)c21	46.3%
COC(=O)N1[C@H](C)C=C[C@]1(Cc1ccccc1)C(=O)NCc1ccc(C)o1	44.7%
Cc1cccc(C)c1NC(=O)NC1(C(=O)NCCCN2CCOCC2)CCCCC1	53.3%
COc1cc2c(cc1OC)CN(S(=O)(=O)c1ccc3c(c1)OCCO3)CC2	70.4%
CCN=C1S/C(=C\c2cc(Br)c(O)c(OC)c2)C(=O)N1CC	2.3%
COc1cc(/C=C/C(=O)CC(=O)/C=C/c2ccc(O)c(OC)c2)ccc1O	30.3%
COc1ccc(Cc2nc(-c3cccs3)no2)cc1	32.9%
COc1cccc(CNC(=O)CCC2CCCN(C(=O)c3ccc(OC)o3)C2)c1 (configuration not stated)	62.4%
Cc1ccc2nc(-c3cccs3)c(Nc3ccccc3)n2c1	nt	PKM2 inh dose=2.8%;FLuc counter=-4.2%;PKM2 LDH couple=-6.9%
Cc1nonc1CC(=O)N1CCCC(C(=O)c2ccc(Cl)cc2)C1 (configuration not stated)	131.4%
COc1ccc(CCNC(=O)CCSc2nc(-c3ccco3)cc(C(F)(F)F)n2)cc1OC	82.5%
COc1ccc(-c2nc(-c3ccccn3)no2)cc1	3.55µM*	PKM2 inh dose=5.8µM*;FLuc counter=3.26µM*;PKM2 LDH couple=-11.7%
O=S(=O)(c1ccc(F)cc1)N1CCN(CC2CC3C=CC2C3)CC1 (configuration not stated)	50.7%
Cc1ccc(Nc2c(-c3ccc(C)o3)nc3cccc(C)n23)cc1	nt	PKM2 inh dose=14.0%;FLuc counter=0.4%;PKM2 LDH couple=6.51µM*
COc1ccccc1CNc1ncnc2c1nnn2Cc1ccccc1	82.7%
CCOc1ccc(C(=O)O/N=C(\N)c2ccccn2)cc1	7.94µM*	PKM2 inh dose=5.8µM*;FLuc counter=6.51µM*;PKM2 LDH couple=-9.6%
O=C(O)CSc1cc(C(=O)c2ccccc2O)cn2c(=O)c3c4c(sc3nc12)CCCC4	35.9%
COc1ccc(CN=C2NN=C(c3ccccc3)CS2)cc1	46.4%
